Only some compounds are listed: those with a hit (about 3.8% of all), similar ones and a draw of the others.
pCIP destab: compounds decreasing mouse p/CIP protein stability; Q05BA5; F442A p/CIP-EGFP cells, EGFP fluorescence, 16 h; decrease of EGFP signal, % at 10 µM; 0.01% of 290,000 active; AID 1984;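 active = EGFP signal decrease of at least 30% at 10 µM or well 3 SD below plate mean, unless failing retest; inactive = the rest, including hits failing retest or dose response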
NALP1 inh: blocks the NALP1 inflammasome reconstituted in yeast | S. cerevisiae NALP1/ASC/caspase-1 growth, X-gal OD620, 72 h | inhibition, % at 10 µM | 0.61% of 280,000 active | AID 2071; in the data active = inhibition mostly above about 24%, no sharp cut-off; inactive = mostly below about 32%
HSF1 inh: HSF1 inhibition | NIH3T3-HGL HSE-luciferase, MG132-induced, luminescence 8 h; active compounds read low | activity change, negative = inhibition, % at 7.5 µM (by protocol) | 0.77% of 300,000 active;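 active = more than half of replicate wells show activity change below -50%, luminescence cut by over half; inconclusive = some wells, but at most half, below -50%; inactive = no replicate well below -50%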;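 also: luciferase reports HSF-1 transcriptional activity via heat shock element; 0% = median of DMSO wells and -100% = zero luminescence signal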
Hsp70 activator: Hsp70 transcriptional activation, primary screen. HeLa Hsp70 promoter luciferase reporter, luminescence; scaled: vehicle 0, proteasome-inhibitor control 100%. activation, % at 10 µM. 0.04% of 200,000 active;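 active = activation above the mean across all tested compounds plus 3 SD, cutoff set per campaign, cut at about 5.5% in these data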;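 also: 100% = MG132 at 30 µM as the positive control and 0% = DMSO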
HSF1 activator: increases HSF-1 driven luciferase reporter signal; activation, % at 9 µM; 1.7% of 300,000 active; AID 504408; NIH3T3-HGL HSF-1 luciferase reporter, MG132, 8 h; 100% = twice DMSO control signal;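 active = mean replicate activation of at least 50% with a set share of replicates each reaching 50%; inconclusive = only one of those two conditions met; inactive = mean below 50% and too few replicates reaching it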;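 also: 0% = median of the neutral control wells and 100% = twice that signal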
HSP90 inh: inhibitors of HSP90 luciferase refolding in rabbit reticulocyte lysate. inhibition, % at 5.6 µM. 0.91% of 290,000 active. AID 1789. luciferase refolding luminescence, 3 h;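 active = inhibition above the screen-wide mean plus 3 SD, computed separately per campaign, cut at about 16% in these data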;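 also: 0% = DMSO wells and 100% = 60 µM geldanamycin wells; inhibitors lower the luminescence because luciferase stays unfolded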
The depositor's hits bear a star; ? = inconclusive; nt = no result shown.

SMILES	pCIP destab	NALP1 inh	HSF1 inh	Hsp70 activator	HSF1 activator	HSP90 inh
Cc1ccc2c(c1)C(=NC1CCCCC1)c1cc3ccccc3nc1-2	2	1	44	0	60*	-3
O=C(Cc1ccc(Cl)cc1)Nc1ccc(S(=O)(=O)Nc2cnc3ccccc3n2)cc1	3	-3	1	0	21	2
O=C(O)c1ccc(OCc2ccc(C(=O)O)o2)cc1	8	-12	-3	nt	-14	-1
O=C(NNC(=O)c1cc2cc(OC(F)(F)F)ccc2[nH]1)c1cccc(C(F)(F)F)c1	2	5	0	nt	-11	-2
CCOC(=O)C1CCN(S(=O)(=O)c2ccc3c(ccn3C)c2)CC1	-9	18	8	nt	0	-4
Clc1ccc(-n2ncc3c(NCc4cccs4)ncnc32)cc1	nt	nt	22	0	57*	2
COc1ccc(OC)c(C(=O)/C=C/c2ccccc2C(F)(F)F)c1	3	0	159	0	212*	3
CC(=O)Nc1ccc(S(=O)(=O)Nc2cccc3cccnc23)cc1	15	-10	-5	nt	13	-2
Cc1cccc(OCc2nnc(SCC(=O)NC3CCCC3)n2C)c1	1	6	-9	nt	-17	-1
COc1ccc(N2CCN(CCNC(=O)Nc3ccc(C)cc3Cl)CC2)cc1	5	35	-11	nt	-4	1
CCCC1(c2ccccc2)NC(=O)N(CC(=O)Nc2ccccc2C(F)(F)F)C1=O (stereo not drawn)	-1	18	-7	nt	1	-6
O=C(Nc1ccc(Br)cn1)c1ccc(Cl)s1	-8	-11	35	nt	?	2
O=C(Nc1ccc2c(c1)OCO2)c1ccccc1	-9	28	21	nt	58*	9
Cc1cc(=O)n2nc(N3CCCC(C(=O)NCCCN4CC(C)CC(C)C4)C3)sc2n1 (stereo not drawn)	13	-4	-6	nt	2	-4
c1cc2c(cc1C1CCCCC1)c1c3n2CCCNC3CCC1 (stereo not drawn)	1	41*	-7	0	-12	4
CCC(C)(C(=O)Nc1ccc(OC)cc1)N(C)C(=O)Cn1nnnc1N (stereo not drawn)	-12	-5	2	nt	2	11
COc1ccc(CCNC(=O)COc2ccc(N(C)S(=O)(=O)c3ccc(Cl)cc3)cc2)cc1	-6	26*	23	0	?	4
O=C(Nc1ccccc1F)c1ccc([N+](=O)[O-])s1	2	0	68	0	101*	0
O=C(NCCc1ccc(F)cc1)C1CCCO1 (stereo not drawn)	-15	-12	-5	nt	-4	7
O=C(CC(C(=O)O)c1c(F)cccc1Cl)c1ccc(Cl)cc1 (stereo not drawn)	1	26	-21	nt	-35	-2
O=C(Nc1ccc2c(c1)OCO2)c1cc(-c2ccccc2Cl)on1	3	21	14	nt	57*	1
CCOC(=O)c1c(NC(=S)N2CCCCC2)sc2c1CCN(C(=O)OCC)C2	-15	10	86	nt	121*	1
COc1cccc(Nc2nc(N)c([N+](=O)[O-])c(NCc3ccccc3)n2)c1	-13	-2	32	nt	70*	4
CCn1c(NCc2ccco2)nc2ccccc21	13	24*	10	0	8	6
CCCCN(C(=O)c1cc2c(s1)CCC2)c1c(N)n(CCCC)c(=O)[nH]c1=O	nt	nt	22	nt	38	nt
SMILES	pCIP destab	NALP1 inh	HSF1 inh	Hsp70 activator	HSF1 activator	HSP90 inh
Cc1cc(C(=O)CCl)c(C)n1CCc1ccc(Cl)cc1	-9	-8	41	0	61*	-1
Cc1ccc(/C=N/Nc2ccc(C(=O)O)cc2)o1	10	7	-3	0	1	12
CCCCn1c(CN2CCN(c3cccc(Cl)c3)CC2)nc2c1c(=O)[nH]c(=O)n2C	-26	8	-3	0	-14	6
Clc1ccc(-n2nnc(-c3cccnc3Cl)n2)cn1	-10	-9	15	1	41	3
Cc1ccc(NC(=O)C(=O)C2C(=O)Nc3ccccc32)cc1 (stereo not drawn)	-5	12	3	nt	7	5
O=C1C=C(c2ccccc2)C(=O)N1Nc1ccccc1	4	-1	37	0	41	3
Cc1ccc(N=c2c([N+](=O)[O-])nn(-c3ccc4c(c3)OCCO4)n2O)cc1F	5	-9	-79*	0	-84	2
CC(C)(C)c1ccc(/C=N/NC(=O)C2CCCC2)cc1	-13	-4	nt	nt	nt	-5
COc1ccc(OC)c(NC(=O)c2nc(S(=O)(=O)Cc3ccccc3)ncc2Cl)c1	-19	-8	-94*	nt	-95	1
CC(C)c1ccc(-c2csc3nc[nH]c(=O)c23)cc1	-3	13	2	nt	6	-3
Cc1ccc(N/C=C(/C#N)c2ccsc2)cc1C	7	27	58	0	101*	3
CC(=O)C1C(c2cccc(F)c2)c2c(n[nH]c2C)CC1(C)O (stereo not drawn)	-6	17	-3	nt	4	-5
Cc1ccc(C(=O)Nc2ccc3nc(C)sc3c2)s1	-1	58	33	0	56*	-2
CN1CCN(c2nc3c(c(=O)[nH]c(=O)n3C)n2Cc2ccc(Cl)cc2)CC1	-3	1	-4	nt	-17	-1
CCOC(=O)/C=C/C(=O)OCC(=O)Nc1c(Cl)cccc1Cl	2	-4	-7	0	-15	1
CC1CCc2sc(C(=O)N3CCN(c4ncccn4)CC3)cc2C1 (stereo not drawn)	-3	12	2	nt	11	3
CC(C)(C)C(CN1CCCC1)OC(=O)c1ccccc1 (stereo not drawn)	-6	16	-80*	nt	-84	-2
CCN(CC)Cc1c(NC(=O)c2ccccc2)sc(C)c1C	2	0	15	0	21	-2
N#CCC(=O)N1CCN(C=O)CC1	13	-17	nt	0	nt	-3
Cn1ncc([N+](=O)[O-])c1C(=O)Nc1ccc(-c2nc3ccccc3o2)cc1	0	0	19	0	56*	2
CCn1c(CC(C)C)n[nH]c1=S	-2	6	25	0	59*	4
COc1ccc(N2CCN(C(=O)CCc3nnc4ccc(N5CCCC5)nn34)CC2)cc1	-5	7	0	nt	14	-2
CNc1nc(SCc2ccccc2Cl)nc2c1CCCC2	1	112*	19	0	31	0
CN(C)CCCN(C(=O)c1ccc(S(=O)(=O)N2CCc3ccccc32)cc1)c1nc2ccc(F)cc2s1	-21	24	9	nt	5	0
COc1ccc(-c2cc(C(=O)Nc3cc(C)ccc3O)no2)cc1	-11	14	23	nt	68*	-6
O=C(c1cccs1)N1CCC(c2nc3c(nnn3Cc3cccc(Cl)c3)c(=O)[nH]2)CC1	-6	-9	8	nt	24	2

Assay outcomes (PubChem BioAssay)
